D1 potentiator: Potentiators of Human D1 Dopamine Receptor: qHTS; D(1A) dopamine receptor (Homo sapiens), P21728; HEK293 TREx D1 cells, calcium flux, dopamine EC20 potentiation; potentiation, % at 10 µM; actives 0.036% (n = 360,000); AID 504651, 2011; in the data active = potentiation above about 30%
D1 antag: Antagonist of Human D 1 Dopamine Receptor: qHTS. D(1A) dopamine receptor (Homo sapiens), P21728. HEK293 TREx D1 cells, calcium flux, dopamine EC80; hits give low values. activity change, negative = inhibition, % at 10 µM. actives 3.2% (n = 360,000). AID 504652, 2011; in the data active = activity change below about -30%
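Calcium flux readout: force-coupled, inducible Hek293 Trex D1 line, cells induced overnight at 30 C with tetracycline, dye-loaded 30–90 min at RT. Antagonism scored against EC80 dopamine challenge given 180 s after compound.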
D1 agonist: Allosteric Agonists of the Human D1 Dopamine Receptor: qHTS. D(1A) dopamine receptor (Homo sapiens), P21728. HEK293 T-REx D1 cells, calcium flux, agonist mode. activation, % at 2 µM. actives 1% (n = 360,000). AID 504660, 2011
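Tetracycline-induced HEK293 TREx D1 cells, force-coupled to calcium signalling, were dye-loaded with a no-wash calcium kit. Compound was pin-added after a 10 s baseline. Fluorescence was read kinetically at 1 cycle/s for 180 s, with calcium rises flagged as agonism.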
TRHR ag: qHTS for Small Molecule Agonists and Allosteric Enhancers of Human TRH Receptor: Primary Screen for Agonists; Thyrotropin-releasing hormone receptor (Homo sapiens), P34981; TRHR cells, calcium flux fluo-8, FDSS agonist mode; activation, % at 2 µM; actives 0.18% (n = 360,000); AID 493084, 2011
Target sequence (P34981 whole entry, looked up): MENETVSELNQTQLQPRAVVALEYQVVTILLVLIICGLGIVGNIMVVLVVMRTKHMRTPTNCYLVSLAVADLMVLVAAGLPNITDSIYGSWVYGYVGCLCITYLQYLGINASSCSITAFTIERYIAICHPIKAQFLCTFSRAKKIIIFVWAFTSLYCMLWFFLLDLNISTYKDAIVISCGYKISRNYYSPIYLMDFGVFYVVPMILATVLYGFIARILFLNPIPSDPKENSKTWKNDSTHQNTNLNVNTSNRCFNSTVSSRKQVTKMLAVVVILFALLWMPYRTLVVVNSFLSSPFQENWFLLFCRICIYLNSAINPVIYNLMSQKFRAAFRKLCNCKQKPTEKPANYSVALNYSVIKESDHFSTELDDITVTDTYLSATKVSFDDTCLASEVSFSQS
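TRHR-expressing cells loaded with fluo-8 calcium dye; 23 nL library compound pin-transferred, kinetic FDSS fluorescence (Ex 480/Em 530) recorded about 180 s for agonist-induced calcium release, before a 10 nM TRH EC20 addition for potentiator mode.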
TRHR enhancer: qHTS for Small Molecule Agonists and Allosteric Enhancers of Human TRH Receptor: Primary Screen for Enhancers; Thyrotropin-releasing hormone receptor (Homo sapiens), P34981; TRHR cells, fluo-8 calcium fluorescence, EC20 TRH enhancement; enhancement, % at 2 µM; actives 0.66% (n = 360,000); in the data active = enhancement above about 30%
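Enhancer read-out: after compound pinning and an initial kinetic agonist-mode read, an EC20 of TRH (10 nM final) was injected and fluo-8 calcium signal (Ex 480/Em 530) followed at 1 s/cycle for 100 cycles in TRHR-expressing cells.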
Of the large screens only hits and unclear results are named; the others gave an inactive call. Hits are enriched below; roughly 4.6% of the tested compounds scored in any of these assays. Rule as the data show it, unless noted: active = activation above about 30%; inactive = the rest.

CCOc1ccc(-c2nc(Cn3c(=O)cc(-c4ccccc4)c4c(C)nn(C)c43)c(C)o2)cc1	none
CCOC(=O)c1c(C)oc2nc(C)nc(NCCc3ccc(SC)cc3)c12	D1 antag -32
CN1CCN(CCCNC(=O)CCC(=O)N2CCOc3ccccc32)CC1	none
Cc1ccc2oc(-c3cc(NC(=O)c4oc5ccccc5c4C)ccc3Cl)nc2c1	none
COC(=O)CCCNC(=O)c1ccc(OS(=O)(=O)c2cc([N+](=O)[O-])ccc2C)cc1	D1 agonist 63
CCN(CCCNC(=O)c1nn(-c2ccc(C)cc2)c(=O)c2c1c1ccccc1n2C)c1cccc(C)c1	none
Cc1ccc(O)c(C=Nc2cc(C)ccc2O)c1	D1 antag -35
CC(=O)Oc1ccc(-c2ccc(C(=O)Nc3cccc(S(=O)(=O)N4CCOCC4)c3)cc2)cc1	D1 antag -32
COc1ccc(NC(=O)CCc2c(C)nc3cc(-c4cccc(F)c4)nn3c2C)cc1Cl	TRHR enhancer 40
CCN(CC)C(=O)COc1ccc(N(C)S(=O)(=O)c2ccc(NC(C)=O)cc2)cc1	D1 antag -38
COc1ccc(CCCc2nnc(SCC(=O)Nc3cccc(F)c3C)o2)cc1	none
O=C(COc1ccc(Br)cc1)Nc1ccc(C(=O)OC2CCCCC2)cc1	none
COc1ccc(S(=O)(=O)c2c(SC)nn(CC(=O)Nc3ccc(C)c(Cl)c3)c2N)cc1	none
CN1CCN(c2ccc(Cl)cc2NC(=O)c2cccc(S(=O)(=O)N(C)C)c2)CC1	D1 agonist 41
CC1Cn2c(C(=O)NCc3ccccc3Cl)cc3cccc(c32)S1 (stereo not given)	none
Cc1ccccc1-n1c(=O)c2ccccc2n(CC(=O)NCc2ccco2)c1=O	none
CCOc1ccc(NC(=O)CN2CCN(c3ccc(Cl)cc3)CC2)cc1	none
Cc1ccc(N2C(=O)N(CC(=O)N(C)Cc3ccccc3)C(=O)C2C)cc1 (stereo not given)	D1 antag -55, D1 agonist 39
CC12CCC(C(=O)N(c3ccccc3Cl)C1=O)C2(C)C (stereo not given)	TRHR enhancer 34
O=C(C1CC(Cl)CN1S(=O)(=O)c1ccc(Cl)cc1)N1CCOCC1 (stereo not given)	D1 antag -36
COc1ccc(C)cc1NC(=O)COC(=O)c1ccc(OCc2ccc(Cl)cc2Cl)c(OC)c1	D1 antag -50.4
O=C(CNS(=O)(=O)c1ccccc1F)NNC(=O)c1ccc(Br)cc1	TRHR enhancer 32
CC(C)N1CC2=C(OC(N)=C(C#N)C2c2cccnc2)/C(=C/c2cccnc2)C1 (stereo not given)	TRHR enhancer 34.1
CC1=C(C(=O)OC2CCCCCC2)C(c2cccc(Cl)c2)CC(=O)N1 (stereo not given)	none
Cc1cc(C)n(C(=O)c2ccc(NC(=O)CC(C)C)cc2)n1	D1 antag -94
Cc1ccc(C)c(N2CCN(C(=O)CCc3c(C)nn(-c4ccc(N5CCCC5)nn4)c3C)CC2)c1	none
CCC(=O)Nc1c(-c2ccc(C)cc2)nc2ccc(C)cn12	none
O=C(CCc1nc2ccccc2[nH]c1=O)OCc1ccc(S(=O)(=O)N2CCOCC2)cc1	TRHR enhancer 36
O=C(Nc1ccccc1)Nc1cc(OCC(F)(F)F)cc(OCC(F)(F)F)c1	D1 antag -33.1
Cc1ccc(C)c(NC(=O)c2cc(-c3ccccc3O)n[nH]2)c1	none
COc1cccc(NC(=O)N2CCN(c3cccc(C)c3)C(C)C2)c1 (stereo not given)	D1 antag -83
CCN1CCN(CCNC(=O)c2ccc3nc(-c4cccc(C)c4)c(-c4cccc(C)c4)nc3c2)CC1	D1 agonist 63
CCn1nc(C(=O)NCC(c2cccs2)N2CCOCC2)c2ccccc2c1=O (stereo not given)	D1 antag -35
COc1ccc(C(=O)Nc2ccc(N3CCCC3)cc2)cc1	none
CN1CCN(Cn2cc(/C=C/C(=O)c3ccccc3)c3ccccc32)CC1	none
CCOC(=O)CSc1nc2c(sc3cccc(F)c32)c(=O)n1Cc1ccc(OC)cc1	none
Cc1ccc(C)c(C2=CSC3=NS(=O)(=O)CCN23)c1	none

From PubChem
